Laboratory results from PubChem BioAssay (EPA / NIEHS).
Inconclusive results are not listed. Active and inactive are the calls of the source. Rule for the calls: active = hit-call score of the fitted dose curve at least 0.9, where 1 is the maximum; inconclusive = response in the unintended direction; inactive = score below 0.9.

Experiment: CLD_ACTIN_48hr: CellzDirect (CLD) Gene Expression Assay for Baseline Control (Actin) at 48 hours (AID 2283702)
Experimental: CLD_48hr is a cell-based, multiplexed-readout assay that uses hepatocyte, a human liver primary cell, with measurements taken at 48 hours after chemical dosing in a 96-well plate.CLD_ACTIN_48hr is one of 16 assay component(s) measured or calculated from the CLD_48hr assay. It is designed to make measurements of mRNA induction, a form of inducible reporter, as detected with chemiluminescence signals by Quantitative Nuclease Protection Assay (qNPA) technology.Data from the assay component CLD_ACTIN_48hr was analyzed at the endpoint, CLD_ACTIN_48hr, in the positive analysis fitting direction relative to DMSO as the negative control and baseline of activity. Using a type of inducible reporter, gain-of-signal activity can be used to understand changes in the reporter gene as they relate to the gene ACTA1. Furthermore, this assay endpoint can be referred to as a secondary readout, because this assay has produced multiple assay endpoints where this one serves a background control function. To generalize the intended target to other relatable targets, this assay endpoint is annotated to the background measurement intended target family, where subfamily is baseline control.
Human hepatocyte cultures were treated daily for two consecutive days with fresh dosing solutions containing appropriate concentrations of the 320 ToxCast chemicals (chemical identities were blinded to CellzDirect and other ToxCast collaborators), vehicle control (0.2% DMSO), and positive control inducers as summarized in Table 1. Due to the large number of treatment groups and chemicals examined, the ToxCast chemicals were divided into two groups (spanning two independent cultures of hepatocytes from separate donor preparations (Hu778: ToxCast plates 1 and 2; Hu776: ToxCast plates 3 and 4). Each preparation of human hepatocyte cultures was treated with respective vehicle control, medium only control, set of six positive controls/reference chemicals for the five hepatic receptor pathways, and a subset of eight of the ToxCast chemicals (indoxacarb, pyrithiobac-sodium, norflurazon, cyhalofop-butyl, methomyl, thiram, acetochlor, and propiconazole). These replicate data, coupled with internal replicates designed within the blinded ToxCast chemical library, provided additional data to evaluate interindividual differences between hepatocyte preparations and their potential impact on chemical profiles.Cell morphology and integrity were evaluated using phase-contrast microscopy as an indicator of hepatocyte cell health (Tyson & Green, 1987). Cultures for each treatment group (i.e., media, vehicle [0.2% DMSO], positive control inducers [multiple concentrations], and the ToxCast chemicals [multiple concentrations]) were observed and cell morphology was assessed relative to vehicle control cultures at each harvest time point (0, 6, 24, or 48 h). […] Images were evaluated at the conclusion of the study to assess changes in cell integrity and account for the effects of chemical exposure on uncharacteristic changes in concentration-dependent gene expression profiles. The results from these determinations of apparent cytotoxicity were annotated (yes/no) alongside the corresponding qNPA data for reference.At the conclusion of each treatment period, hepatocyte cultures (96-well) were washed with 1 volume of HBSS, lysed by addition of 25 ul ArrayPlate lysis buffer (HTG, Tucson, AZ), and 70 ul/well of Denaturation Oil, denatured by incubation at 95C for 10 min, and frozen at approximately -70C until analysis by nuclease protection assay (qNPA) (Roberts et al., 2007). For qNPA analysis, cell lysates were thawed at 50C for approximately 30 min, qNPA probes were added, and samples were incubated at 95C for 10 min to begin the detection process by denaturing the target RNA, dissociating the duplexes and secondary structure hybridization. At the conclusion of the hybridization period, S1 nuclease reagent was added to each sample to digest all nonprotected nucleotides at 50C for 60-90 min. […]

Structure (SMILES) | outcome
CN=C=S | inactive
C=C(C)CN(CC)c1c([N+](=O)[O-])cc(C(F)(F)F)cc1[N+](=O)[O-] | inactive
Cc1nc(N(C)C)nc(OC(=O)N(C)C)c1C | inactive
CCCC(=NOCC)C1=C(O)CC(CC(C)SCC)CC1=O (configuration not stated) | inactive
CNC(=O)N(C)c1nnc(C(C)(C)C)s1 | inactive
O=C(Nc1ccccc1-c1ccc(Cl)cc1)c1cccnc1Cl | inactive
N#Cc1c(Cl)cccc1Cl | inactive
CS(=O)(=O)c1ccc(C(=O)C2C(=O)CCCC2=O)c([N+](=O)[O-])c1 | inactive
CO/N=C(/C1=NOCCO1)c1ccccc1Oc1ncnc(Oc2ccccc2Cl)c1F | inactive
COc1cc(OC)nc(NC(=O)NS(=O)(=O)c2ncccc2OCC(F)(F)F)n1 | inactive
CCSC(=O)N1CCCCCC1 | inactive
COc1ccc(-c2ccccc2)cc1NNC(=O)OC(C)C | inactive
CCCCC(O)(Cn1cncn1)c1ccc(Cl)cc1Cl (configuration not stated) | inactive
Nc1c(Cl)c(F)nc(OCC(=O)O)c1Cl | inactive
CCCCOCN(C(=O)CCl)c1c(CC)cccc1CC | inactive
O=P(O)(O)CCCl | inactive
C=CCOC(=O)C(C)(C)OC(=O)c1cc(-n2c(=O)cc(C(F)(F)F)n(C)c2=O)ccc1Cl | inactive
Cn1c(-c2ccccc2)cc(-c2ccccc2)[n+]1C | inactive
CC(C)N1C(=O)c2ccccc2NS1(=O)=O | inactive
COC(=O)NS(=O)(=O)c1ccc(N)cc1 | inactive
COC(=O)NC(=S)Nc1ccccc1NC(=S)NC(=O)OC | inactive
Nc1c(Cl)c(Cl)nc(C(=O)O)c1Cl | inactive
CCOc1nc(C(Cl)(Cl)Cl)ns1 | inactive
Cc1cnc(C2=NC(C)(C(C)C)C(=O)N2)c(C(=O)O)c1 (configuration not stated) | inactive
Clc1cccc(C(Cl)(Cl)Cl)n1 | inactive
CCNC(=O)NC(=O)C(C#N)=NOC | inactive
Clc1nc(Cl)nc(Nc2ccccc2Cl)n1 | inactive
